Bioassay records from PubChem.
The list is not random: actives were taken first. Their share in the collection is about 11%.
Pf growth 96h – P. falciparum growth inhibition at 96 hours; P. falciparum luciferase reporter growth, 96 h; Potency, µM (top dose mostly 28.7 µM), inactives show at the top dose activity change, negative = inhibition, usual class: inhibitors; actives 6.9% (n = 320,000)
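Two parasite generations (96 h, 37 C, 5% CO2) of compound exposure in infected erythrocytes (0.05% parasitemia, 2% hematocrit). Luciferase-reporter P. falciparum; decreased luminescence indicates inhibited growth, aimed at apicoplast-acting delayed death.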
AMA1-RON2 inh – disrupts binding of P. falciparum AMA1 to RON2. AlphaScreen AMA1-biotinylated RON2 peptide binding. Potency, µM (top dose mostly 58.2 µM), inactives show at the highest dose activity change, negative = inhibition, usual class: inhibitors. actives 0.2% (n = 360,000);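 further: 0% = vehicle wells and -100% = peptide control; nearly all actives have a fitted effect of over 45% in size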
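AMA1 (3D7) with his tag at 25 nM final met compounds first, then biotinylated RON2 peptide at 25 nM; detection used donor plus acceptor beads, 10 µg/mL apiece, read by AlphaScreen after 30 min at room temperature.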
HCV inh – HCV inhibition. actives 3.4% (n = 340,000). Huh7.5.1 HCVcc-Cre infection, luciferase reporter, 44 h. Potency, µM (top dose mostly 41.8 µM), without a hit: at the top dose activity change, negative = inhibition, most hits filed as inhibitors
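After 44 h co-culture of compound, cells and HCVcc-Cre (~0.5 moi), substrate is added for 15 min at room temperature and luciferase measured over 15 sec. Cells were seeded at 1,000/well and pre-cultured 4 h.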
AmpC detergent – inhibitors of E. coli AmpC beta-lactamase with detergent | AID 485294 | AmpC hydrolysis of nitrocefin, absorbance 480 nm, 0.01% Triton | Potency, µM (top dose mostly 114 µM), for inactives: at the top dose activity change, negative = inhibition, hits mostly inhibitors | actives 0.041% (n = 370,000) | P00811;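 further: 0% = no-compound wells and -100% = no-enzyme wells; nearly all actives have a fitted effect of over 25% in size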
Target sequence (P00811 whole entry, looked up): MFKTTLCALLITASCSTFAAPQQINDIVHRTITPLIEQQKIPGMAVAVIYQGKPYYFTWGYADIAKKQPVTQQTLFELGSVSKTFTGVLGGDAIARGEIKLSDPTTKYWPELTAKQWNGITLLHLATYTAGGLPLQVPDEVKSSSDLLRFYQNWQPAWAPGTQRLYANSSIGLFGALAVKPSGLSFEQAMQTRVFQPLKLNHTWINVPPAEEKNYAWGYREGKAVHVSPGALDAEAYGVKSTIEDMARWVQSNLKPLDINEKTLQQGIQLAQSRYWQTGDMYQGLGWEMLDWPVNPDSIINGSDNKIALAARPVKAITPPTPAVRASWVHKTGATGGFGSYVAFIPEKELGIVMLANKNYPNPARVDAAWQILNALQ
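20 mM phosphate pH 7.0 + 0.01% (detergent screen) or 0.0001% Triton X-100; 5.3 nM AmpC reagent; cpd preinc 15 min RT; nitrocefin (800 uM stock) to start; A480 q20 s × 4 min; Activity was normalised to no-enzyme and no-compound control wells.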
AmpC no deterg – inhibitors of E. coli AmpC beta-lactamase without detergent; P00811; AmpC nitrocefin hydrolysis, absorbance 480 nm, 0.0001% Triton; Potency, µM (top dose mostly 57.1 µM), for the others: at the highest dose activity change, negative = inhibition, usual class: inhibitors; actives 0.52% (n = 330,000); AID 485341;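 further: plate controls were no compound for no effect and no enzyme for full effect; nearly all actives have a fitted effect of over 20% in size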
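20 mM phosphate pH 7.0 + 0.01% (detergent screen) or 0.0001% Triton X-100; 5.3 nM AmpC reagent; cpd preinc 15 min RT; nitrocefin (800 uM stock) to start; A480 q20 s × 4 min; Activity was normalised to no-enzyme and no-compound control wells.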
Pf growth 48h – inhibits P. falciparum growth in the first generation, 48 h. AID 504832. Potency, µM (series often up to 28.7 µM), inactives show at the top dose activity change, negative = inhibition, actives largely listed as inhibitors. actives 5.9% (n = 310,000). P. falciparum luciferase growth in erythrocytes, 48 h
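Compounds are pin-transferred into medium, infected erythrocytes (2% hematocrit, 0.1% parasitemia final) are added, and plates sit one parasite generation at 37 C in 5% CO2. Detection reagent is then added and luminescence measured.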
* = called active by the depositor; u = inconclusive; x = no result given; [ ] = remark or other dose. The call rests on the fitted dose curve; in most records, active means well fitted curve in the direction sought with a large enough effect; inconclusive means small, poorly fitted or top-dose-only effect, or another doubt; inactive means no such curve, though single readings can be large; an effect the other way counts as inactive or inconclusive. Unless noted, on the % scale 0 is the no-effect control and ±100 the full control effect; potency means the concentration at half of the fitted maximal effect.

SMILES	Pf growth 96h	AMA1-RON2 inh	HCV inh	AmpC detergent	AmpC no deterg	Pf growth 48h
COc1ccc(Cn2c(SCc3ccc(C)cc3)nc3cc(OC)c(OC)cc3c2=N)cc1Cl	2.3µM*	-3%	u	-7%	64%	1.7µM*
Cc1cc2n(n1)CCCN2C(=O)Nc1ccccc1F	x	x	x	-8%	x	x
CCS(=O)(=O)N1CC(=O)N(c2cc(C)ccc2C)C(C)(C(=O)NC2CCCCC2)C1 (centres undefined)	x	x	x	16%	x	x
N=c1c2c(-c3ccccc3)c(-c3ccccc3)n(Cc3ccccc3)c2ncn1CCCn1ccnc1	1.3µM*	-21%	0.5µM*	-3%	141%	0.93µM*
COc1ccc2sc(-c3ccc(S(C)(=O)=O)cc3)c(-c3ccc4c(c3)OCCO4)c2c1	x	2%	u	x	21%	x
COc1cc(CNS(=O)(=O)c2ccc3c(c2)CC(C)N3C(C)=O)cc(OC)c1OC (centres undefined)	5.9µM*	15%	-21%	1%	-5%	u
COc1ccc(C(=O)C2CCCN(C(=O)CCc3ccccn3)C2)c(C)c1 (centres undefined)	-31%	-6%	u	8%	42%	-1%
O=C(COc1ccc(S(=O)(=O)NC2CCCCC2)cc1)NC1CCCC1	52%	0%	-4%	-5%	7%	-13%
CCOc1ccccc1CNC(=O)c1sc2ncccc2c1-n1cccc1	x	x	x	-4%	x	x
COc1cccc2c1C(=O)c1c(O)c3c(c(O)c1C2=O)CC(O)(C(C)=O)CC3OC1CC(N(C)C)C(O)C(C)O1 (centres undefined)	x	-16%	0.56µM*	x	x	x
COc1ccccc1CNS(=O)(=O)c1ccc(N2CCCC2)cc1Br	x	-8%	11µM*	x	-30%	x
CCn1nnc2cc(C(=O)Nc3ccc(C)cc3Br)ccc21	x	x	x	1%	x	x
CCn1c(SCC(=O)N2CCOCC2)nc2c(c1=O)SC(C)C2 (centres undefined)	2.1µM*	-17%	1%	u	-9%	-20%
CS(=O)(=O)N(Cc1ccc(C(=O)NCc2ccco2)cc1)c1ccccc1	9%	-5%	-11%	0%	-8%	u
Cc1ccc(S(=O)(=O)c2cn(CC(=O)Nc3cccc(C)c3)c3cc4c(cc3c2=O)OCO4)cc1	x	x	x	7%	x	x
CCN1CCN(C(c2ccccc2)c2nnnn2Cc2ccccc2)CC1 (centres undefined)	426%	7%	-17%	1%	2%	u
Cc1nnc(SCCn2c(N3CCN(Cc4ccccc4)CC3)nc3c2c(=O)[nH]c(=O)n3C)s1	7.4µM*	2%	8%	-12%	46%	u
O=C(COC(=O)/C=C/c1cn(-c2ccccc2)nc1-c1ccc2c(c1)OCCO2)NC1CCS(=O)(=O)C1 (centres undefined)	u	4%	u	-13%	104%	u
COc1cc(S(=O)(=O)N(Cc2cccs2)CC2CCCO2)ccc1-n1cnnn1 (centres undefined)	4.1µM*	2%	-18%	-10%	24%	-18%
O=C(Nc1ccccc1F)c1ccc(CN2CCc3ccccc3C2)cc1	-3%	-4%	11µM*	0%	-40%	5%
CC(C)(C)NC(=O)C(c1ccc(O)cc1)N(C(=O)Cn1nnc(-c2ccc(F)cc2)n1)c1ccccc1F (centres undefined)	u	2%	4.5µM*	-6%	13%	12µM*
Cc1ccc(Cn2cnc3nc4c(cc3c2=O)CC(C)CC4)cc1 (centres undefined)	x	x	x	0%	x	x
Cc1ccccc1NC(=O)Cc1nc(COC(=O)c2ccc(Cl)nc2)cs1	u	7%	u	u	-26%	u
CCc1ccc(C2c3[nH]c4ccccc4c3CCN2C(=O)c2ccc(=O)n(C)n2)cc1 (centres undefined)	u	u	0%	10%	88%	8.3µM*
COc1cccc(/C=C/C(=O)c2ccc(NC3=NCCCS3)cc2)c1	33%	-5%	-24%	-14%	-44%	-22%
SMILES	Pf growth 96h	AMA1-RON2 inh	HCV inh	AmpC detergent	AmpC no deterg	Pf growth 48h
Cc1nnc(SCC(=O)N2c3ccccc3C(C)(c3ccccc3)CC2(C)C)s1 (centres undefined)	12µM*	-3%	u	-15%	29%	10µM*
CCOc1ccccc1CNS(=O)(=O)c1cc(-c2cc(C)no2)ccc1OC	12µM*	-1%	u	-1%	2%	5%
O=C(C1CCN(S(=O)(=O)c2cccnc2)CC1)N1CCN(C2CCCC2)CC1	10µM*	10%	2%	-2%	14%	0%
Cc1ccc(-n2ncc3c(Nc4cccc(C(F)(F)F)c4)ncnc32)cc1C	x	x	x	8%	x	x
Cc1ccc(CNC(=O)c2ccc3c(=O)n(-c4ccccc4)c(=O)[nH]c3c2)cc1	x	x	x	6%	x	x
Cc1c(C(=O)NCCc2ccc(Cl)cc2)sc2nc3n(c(=O)c12)CCCC3	x	x	x	3%	x	x
COc1ccc(NC(=O)Cn2c(SCc3ccc(C)cc3)nc3cccnc32)cc1OC	x	x	x	12%	x	x
CCOc1ccc(CCNC(=O)Cn2nc(CC)n3c(cc4c(OC)cccc43)c2=O)cc1OCC	x	x	x	9%	x	x
O=C(NC(=S)NNC(=O)c1cnccn1)c1ccc(F)cc1	21%	-66%	14µM*	5%	-11%	15µM*
CCc1ccc(-c2cc(C)no2)cc1S(=O)(=O)N1CCN(c2ccc(F)cc2)CC1	u	1%	5µM*	-11%	-27%	13µM*
N#C/C(C(=O)Nc1ccc(Cl)cc1)=C(/S)Nc1ccccc1	u	17%	u	40µM*	u	-13%
CCOc1ccccc1NC(=S)NC1CC2CCC1C2 (centres undefined)	5.2µM*	1%	-17%	-6%	-16%	u
CCCCn1c(N)c(N(Cc2ccccc2OC)C(=O)c2sccc2C)c(=O)[nH]c1=O	-13%	-8%	0%[8.37 µM]	-19%	-24%	-13%
Nc1nsnc1C(=O)NCCO	2.3µM*	-5%	16%	u	0%	17%
O=C(c1nn(Cc2ccccc2)c(=O)c2ccccc12)N1CCN(C/C=C/c2ccccc2)CC1	7.4µM*	-18%	u	5%	26%	12µM*
CC(C)(C)N1C(=O)[C@H]2[C@@H](c3ccc(Br)cc3)N3C(=O)N(c4ccccc4)C(=O)[C@@]3(Cc3ccccc3)[C@H]2C1=O	u	-5%	-2%	-1%	23%	u
O=C(C[n+]1cc(-c2ccccc2)n2c1CCC2)c1cccs1	u	-6%	-28%	-11%	0%[11.4 µM]	u
Nc1nc(N)c2c(ccc3nccc32)[nH]1	3.7µM*	45%	u	2%	-15%	1.7µM*
Cc1cccc(N2CCN(C(=O)c3cc(S(=O)(=O)N4CCC(C)CC4)cn3C)CC2)c1C	x	x	x	-2%	x	x
CCOC(=O)N1CCC(N(CCN(C)C)C(=S)Nc2cccc(OC)c2)CC1	7.4µM*	-10%	-3%	-6%	27%	-5%
Cc1c(NC(=O)CN(c2ccc(F)cc2)S(=O)(=O)c2ccccc2)c(=O)n(-c2ccccc2)n1C	u	1%	10%	1%	-22%	-1%
Cc1ccc(CN2CCCn3nc(C(=O)NCc4cc(C)ccc4C)cc3C2=O)cc1	x	x	x	-2%	x	x
O=C(Nc1ccc(Oc2ccccc2)cc1)c1ccc(Cn2c(=O)[nH]c3ccsc3c2=O)cc1	13µM*	-7%	-21%[8.37 µM]	-6%	16µM*	18%
